Where “and” joins values, the source holds several entries; their conditions need not be identical. Equal values may be shown once. Inconclusive results are not listed. Calls of active or inactive are those of the source. Rule for the calls, unless noted: active = hit-call score of the fitted dose curve at least 0.9, where 1 is the maximum; inconclusive = response in the unintended direction; inactive = score below 0.9.

For test [1], the target named is Agonist Androgen Response Element (ARE), AR (gene 367) (UniProt P10275). Nature of the test: OT_AR_ARELUC_AG_1440: Odyssey Thera (OT) 24-hour CHO-K1 Luciferase Assay for Agonist Androgen Response Element (ARE) (AID 2283379). In outline: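 Seed CHO-K1 cells; dose compounds for 24 h; add D-luciferin plus ATP in PBS; read luminescence. Signal increase relative to vehicle defines agonist activity, with at least 3 replicate wells per sample.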
Chain of Agonist Androgen Response Element (ARE), AR (gene 367) (P10275 whole entry, looked up): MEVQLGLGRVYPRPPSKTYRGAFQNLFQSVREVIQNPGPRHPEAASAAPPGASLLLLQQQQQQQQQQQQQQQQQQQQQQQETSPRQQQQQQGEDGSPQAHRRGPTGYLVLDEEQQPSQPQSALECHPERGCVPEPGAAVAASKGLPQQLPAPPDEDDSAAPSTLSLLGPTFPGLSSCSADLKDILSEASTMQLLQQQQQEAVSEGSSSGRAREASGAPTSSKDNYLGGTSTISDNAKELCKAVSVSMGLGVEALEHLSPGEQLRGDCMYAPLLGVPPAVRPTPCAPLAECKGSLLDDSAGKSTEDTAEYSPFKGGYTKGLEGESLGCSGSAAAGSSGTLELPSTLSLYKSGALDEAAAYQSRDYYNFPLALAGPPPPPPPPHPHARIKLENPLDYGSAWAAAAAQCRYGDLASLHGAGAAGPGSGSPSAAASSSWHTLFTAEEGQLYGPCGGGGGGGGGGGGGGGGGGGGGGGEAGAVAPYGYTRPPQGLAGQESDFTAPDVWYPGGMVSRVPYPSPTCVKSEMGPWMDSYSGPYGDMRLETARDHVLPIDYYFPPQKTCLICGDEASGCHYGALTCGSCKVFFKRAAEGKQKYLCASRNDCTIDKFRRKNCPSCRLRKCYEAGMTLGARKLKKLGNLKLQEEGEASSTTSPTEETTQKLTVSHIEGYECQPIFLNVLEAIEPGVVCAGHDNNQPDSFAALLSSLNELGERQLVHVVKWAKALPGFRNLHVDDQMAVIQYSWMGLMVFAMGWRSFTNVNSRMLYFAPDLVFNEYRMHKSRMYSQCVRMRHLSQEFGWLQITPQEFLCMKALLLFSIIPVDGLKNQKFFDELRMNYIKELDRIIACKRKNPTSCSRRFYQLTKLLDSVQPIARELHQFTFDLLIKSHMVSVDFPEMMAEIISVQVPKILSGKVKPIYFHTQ

The target of test [2] is Estrogen receptor (Homo sapiens) (UniProt P03372). In words: OT_ERa_GFPERaERE_0480: Odyssey Thera (OT) 8-hour HeLa Transcription Induction Assay for Estrogen Receptor (AID 2283381; active = hit-call score of the fitted dose curve at least 0.9, where 1 is the maximum; inactive = score below 0.9). In outline:
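HeLa cells expressing GFP reporter under estrogen response element, imaged 8 h after dosing. GFP induction quantified by high-content fluorescence microscopy image analysis; gain of signal fitted versus DMSO.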

Test [3] shares this target. Nature of the test: OT_ERa_GFPERaERE_0120: Odyssey Thera (OT) 2-hour HeLa Transcription Induction Assay for Estrogen Receptor (AID 2283382). In outline: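 HeLa cells were dosed for 2 h, then GFP reporter induction was quantified by fluorescence microscopy with high-content image analysis. Gain of signal fitted against DMSO baseline.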
Test [4] has as its target Peroxisome proliferator-activated receptor gamma (Homo sapiens) (UniProt P37231). Nature of the test: OT_PPARg_PPARgSRC1_0480: Odyssey Thera (OT) 8-hour Protein-Complementation Assay for Peroxisome Proliferator-activated Receptor Gamma / SRC-1 Co-activator (AID 2283387).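 Note: nuclear to cytoplasmic split Venus YFP fluorescence ratio reporting PPARg SRC-1 interaction.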 In outline: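 Protein-fragment complementation in HEK293T: Venus YFP halves (residues 1-158, 159-239, mutated to IFP1/IFP2) fused to PPARg/SRC-1. 8 h exposure; N/C ratio at 488 nm; DMSO negative control.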

For test [5] the target is unchanged. Nature of the test: OT_PPARg_PPARgSRC1_1440: Odyssey Thera (OT) 24-hour Protein-Complementation Assay for Peroxisome Proliferator-activated Receptor Gamma/ SRC-1 Co-activator (AID 2283388).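 Note: nuclear to cytoplasmic ratio of reconstituted Venus YFP fluorescence in fixed imaged cells.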 In outline: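 Protein-fragment complementation between PPARg and coactivator SRC-1 was measured by fluorescence imaging in transiently transfected HEK293T cells after 24 h treatment. Signal was quantified as N/C ratio in the 488 nm channel, with DMSO as negative control.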

Test [6] is described as follows: CEETOX_H295R_11DCORT: CeeTox H295R High-throughput Steroidogenesis Assay for 11-Deoxycortisol (11DCORT) (AID 2283432; active = hit-call score of the fitted dose curve at least 0.9, where 1 is the maximum; inactive = score below 0.9). Particulars: actives raise or lower the signal. In outline: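 Adrenal carcinoma line H295R, run per OECD 456 with minor changes, was forskolin-stimulated (10 uM, 48 h) before a 48 h chemical exposure at 0.1% DMSO. Secreted 11-deoxycortisol was quantified by HPLC-MS/MS.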

Test [7] can be described thus: CEETOX_H295R_OHPREG: CeeTox H295R High-throughput Steroidogenesis Assay for OH-Pregnenolone (OHPREG) (AID 2283434; active = hit-call score of the fitted dose curve at least 0.9, where 1 is the maximum; inactive = score below 0.9). Particulars: actives raise or lower the signal. The procedure, abridged: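 Human adrenal H295R cells were prestimulated 48 h with 10 uM forskolin, then exposed 48 h to chemical in 0.1% DMSO. Medium 17alpha-hydroxypregnenolone was quantified by HPLC-MS/MS after MTBE extraction; bidirectional fitting versus DMSO baseline.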

Test [8] can be described thus: CEETOX_H295R_OHPROG: CeeTox H295R High-throughput Steroidogenesis Assay for OH-Progesterone (OHPROG) (AID 2283435; active = hit-call score of the fitted dose curve at least 0.9, where 1 is the maximum; inactive = score below 0.9). Particulars: actives raise or lower the signal. The procedure, abridged: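 H295R adrenal cells prestimulated 48 h with 10 uM forskolin, then exposed 48 h to chemical (0.1% DMSO final). 17alpha-hydroxyprogesterone in medium quantified by HPLC-MS/MS; bidirectional fit versus DMSO, with MTT viability measured in the same wells.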

Test [9] is described as follows: CEETOX_H295R_ANDR: CeeTox H295R High-throughput Steroidogenesis Assay for Androstenedione (ANDR) (AID 2283436; active = hit-call score of the fitted dose curve at least 0.9, where 1 is the maximum; inactive = score below 0.9). The conditions noted are these: actives raise or lower the signal. In outline: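 H295R human adrenal cells (passages ≤10) were exposed to test chemicals for 48 h; androstenedione in medium was MTBE-extracted and quantified by HPLC-MS/MS against a 7-point standard curve. Bidirectional fitting used DMSO as baseline.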

Test [10] in a line: CEETOX_H295R_CORTISOL: CeeTox H295R High-throughput Steroidogenesis Assay for Cortisol (AID 2283438; active = hit-call score of the fitted dose curve at least 0.9, where 1 is the maximum; inactive = score below 0.9;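 note: cortisol secreted into medium quantified by LC-MS/MS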). Particulars: actives raise or lower the signal. The procedure, abridged:
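Forskolin-primed H295R cells (10 uM, 48 h) treated 48 h with test chemical in 0.1% DMSO. Cortisol in medium quantified by MTBE extraction and HPLC-MS/MS; bidirectional fit vs DMSO, MTT viability in same wells.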

The nature of test [11]: CEETOX_H295R_DOC: CeeTox H295R High-throughput Steroidogenesis Assay for DOC (AID 2283439; active = hit-call score of the fitted dose curve at least 0.9, where 1 is the maximum; inactive = score below 0.9). The conditions noted are these: actives raise or lower the signal. In outline:
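H295R cells prestimulated 48 h with 10 uM forskolin, then exposed 48 h to test chemical (0.1% DMSO final). Medium 11-deoxycorticosterone measured by HPLC-MS/MS after MTBE extraction; bidirectional fit vs DMSO, viability checked by MTT in same wells.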

The nature of test [12]: CEETOX_H295R_PROG: CeeTox H295R High-throughput Steroidogenesis Assay for Progesterone (PROG) (AID 2283442; active = hit-call score of the fitted dose curve at least 0.9, where 1 is the maximum; inactive = score below 0.9). Particulars: actives raise or lower the signal. The procedure, abridged:
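Steps: seed H295R cells and let them adhere overnight; prime 48 h with 10 uM forskolin; dose with compound in DMSO at 0.1% final for 48 h; extract medium steroids with MTBE; measure progesterone by LC-MS/MS. MTT viability was run in the same wells.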

Read-out in test [13]: Tumor necrosis factor receptor superfamily member 6 (Homo sapiens) (UniProt P25445)
In words: LTEA_HepaRG_FAS: Life Technologies and Expression Analysis (LTEA) Assay for Fas cell surface death receptor (FAS) using HepaRG (AID 2283447; active = hit-call score of the fitted dose curve at least 0.9, where 1 is the maximum; inactive = score below 0.9). Particulars: mRNA level, 48 h; actives raise or lower the signal. In outline: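 Differentiated human HepaRG cells, pre-cultured 48 h, were exposed in duplicate for 48 h to 8-point half-log concentrations (top 100 uM, 0.5% DMSO) in serum-free induction medium; FAS mRNA measured by qRT-PCR, normalized to ACTB/GAPDH/POLR2A, bidirectional fit versus DMSO.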

Read-out in test [14]: Fatty acid synthase (Homo sapiens) (UniProt P49327)
In words: LTEA_HepaRG_FASN: Life Technologies and Expression Analysis (LTEA) Assay for Fatty Acid Synthase (FASN) using HepaRG (AID 2283448; active = hit-call score of the fitted dose curve at least 0.9, where 1 is the maximum; inactive = score below 0.9). Particulars: mRNA level, 48 h; actives raise or lower the signal. The procedure, abridged: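 Differentiated HepaRG cells in serum-free induction medium exposed 48 h in duplicate to eight half-log concentrations, top 100 uM, 0.5% DMSO. FASN mRNA by qRT-PCR normalised to ACTB, GAPDH, POLR2A; bidirectional fit versus DMSO.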

For test [15], the target named is Estrogen receptor beta (Homo sapiens) (UniProt Q92731). In words: OT_ER_ERbERb_1440: Odyssey Thera (OT) 24-hour HEK293T Protein-Complementation Assay for Estrogen Receptor-beta/-beta Homodimer (AID 2283380).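 Note: fluorescence gain from ER beta LBD homodimer complementation read by laser scanning cytometry; scored as signal increase over DMSO baseline for both agonists and antagonists.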 In outline:
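HEK293T cells stably expressing human ER-beta LBD (aa 310-547) PCA homodimer pair, dosed 24 h; formaldehyde-fixed, Draq5-stained. Readout: increase in nuclear (agonist) or nuclear plus cytoplasmic (antagonist) fluorescence intensity versus DMSO, gain-of-signal fitting.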

For test [16], the target named is Bile acid receptor (Homo sapiens) (UniProt Q96RI1). In words: OT_FXR_FXRSRC1_1440: Odyssey Thera (OT) 24-hour HEK293T Protein-Complementation Assay for Farnesoid X receptor/SRC-1 Co-activator (AID 2283384). In outline: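 HEK293T cells, 24 h after chemical dosing. FXR–SRC-1 coactivator interaction read as fluorescence from protein-fragment complementation of a split reporter. Gain of signal fitted against DMSO baseline.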
Chain of Bile acid receptor (Homo sapiens) (Q96RI1 whole entry, looked up, the tested form may be a part): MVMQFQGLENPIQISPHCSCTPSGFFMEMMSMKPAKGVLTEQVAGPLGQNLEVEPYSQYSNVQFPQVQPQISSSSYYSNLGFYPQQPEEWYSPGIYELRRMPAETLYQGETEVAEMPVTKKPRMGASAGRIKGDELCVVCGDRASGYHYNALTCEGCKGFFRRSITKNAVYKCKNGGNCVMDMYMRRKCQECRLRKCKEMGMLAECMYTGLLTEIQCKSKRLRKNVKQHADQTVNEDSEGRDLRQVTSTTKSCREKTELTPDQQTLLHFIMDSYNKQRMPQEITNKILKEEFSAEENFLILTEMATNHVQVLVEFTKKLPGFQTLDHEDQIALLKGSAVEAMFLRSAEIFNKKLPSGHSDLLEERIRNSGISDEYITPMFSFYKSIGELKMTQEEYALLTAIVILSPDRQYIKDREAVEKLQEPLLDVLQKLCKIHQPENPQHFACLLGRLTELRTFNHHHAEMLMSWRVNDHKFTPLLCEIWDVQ

The target in test [17] is Retinoic acid receptor RXR-alpha (Homo sapiens) (UniProt P19793). In words: OT_NURR1_NURR1RXRa_0480: Odyssey Thera (OT) 8-hour HEK293T Protein Complementation Assay for Nurr1/retinoid X receptor (RXR) (AID 2283385). The procedure, abridged: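 HEK293T cells expressing Nurr1 and RXRα fused to reporter fragments (protein-fragment complementation); fluorescence measured 8 h after dosing. Gain of signal fitted relative to DMSO.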
Chain of Retinoic acid receptor RXR-alpha (Homo sapiens) (P19793 whole entry, looked up, the tested form may be a part): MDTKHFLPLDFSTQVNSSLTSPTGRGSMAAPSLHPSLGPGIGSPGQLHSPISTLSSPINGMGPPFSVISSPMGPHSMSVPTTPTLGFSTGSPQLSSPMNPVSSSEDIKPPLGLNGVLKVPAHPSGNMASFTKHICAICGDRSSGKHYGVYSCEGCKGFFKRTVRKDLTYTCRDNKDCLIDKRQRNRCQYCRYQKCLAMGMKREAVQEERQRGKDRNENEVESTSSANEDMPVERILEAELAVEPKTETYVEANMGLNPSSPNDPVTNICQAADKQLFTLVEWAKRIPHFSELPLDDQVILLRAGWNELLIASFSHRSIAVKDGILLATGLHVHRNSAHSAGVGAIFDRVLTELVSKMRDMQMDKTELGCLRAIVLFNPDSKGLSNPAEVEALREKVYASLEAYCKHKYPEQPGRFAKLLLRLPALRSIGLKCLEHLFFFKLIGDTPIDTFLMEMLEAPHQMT

The target is the same in test [18]. Nature of the test: OT_NURR1_NURR1RXRa_1440: Odyssey Thera (OT) 24-hour HEK293T Protein Complementation Assay for Nurr1/retinoid X receptor (RXR) (AID 2283386). In outline:
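HEK293T protein-fragment complementation of Nurr1 and RXRα fused to reporter fragments; compounds 24 h. Fluorescence gain from reconstituted reporter fitted versus DMSO.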

A short description of test [19]: CEETOX_H295R_ESTRADIOL: CeeTox H295R High-throughput Steroidogenesis Assay for Estradiol (AID 2283440; active = hit-call score of the fitted dose curve at least 0.9, where 1 is the maximum; inactive = score below 0.9;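 note: estradiol secreted into medium quantified by LC-MS/MS after dansyl derivatisation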). The conditions noted are these: actives raise or lower the signal. In outline: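 Estradiol secreted into the medium was measured by tandem mass spectrometry after liquid-liquid extraction and dansylation. Human H295R cells had been forskolin-primed (10 uM, 48 h) before a 48 h chemical exposure with 0.1% DMSO.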

Test [20] in a line: CEETOX_H295R_ESTRONE: CeeTox H295R High-throughput Steroidogenesis Assay for Estrone (AID 2283441; active = hit-call score of the fitted dose curve at least 0.9, where 1 is the maximum; inactive = score below 0.9;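 note: estrone secreted into medium measured by LC-MS/MS after dansyl derivatization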). Particulars: actives raise or lower the signal. The procedure, abridged: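 H295R cells prestimulated 48 h with 10 uM forskolin, then exposed 48 h to chemicals in 0.1% DMSO final; estrone in medium extracted with MTBE, dansyl-derivatized, quantified by HPLC-MS/MS; bidirectional fitting versus DMSO, viability by MTT.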

Chain of Peroxisome proliferator-activated receptor gamma (Homo sapiens) (P37231 whole entry, looked up, the tested form may be a part): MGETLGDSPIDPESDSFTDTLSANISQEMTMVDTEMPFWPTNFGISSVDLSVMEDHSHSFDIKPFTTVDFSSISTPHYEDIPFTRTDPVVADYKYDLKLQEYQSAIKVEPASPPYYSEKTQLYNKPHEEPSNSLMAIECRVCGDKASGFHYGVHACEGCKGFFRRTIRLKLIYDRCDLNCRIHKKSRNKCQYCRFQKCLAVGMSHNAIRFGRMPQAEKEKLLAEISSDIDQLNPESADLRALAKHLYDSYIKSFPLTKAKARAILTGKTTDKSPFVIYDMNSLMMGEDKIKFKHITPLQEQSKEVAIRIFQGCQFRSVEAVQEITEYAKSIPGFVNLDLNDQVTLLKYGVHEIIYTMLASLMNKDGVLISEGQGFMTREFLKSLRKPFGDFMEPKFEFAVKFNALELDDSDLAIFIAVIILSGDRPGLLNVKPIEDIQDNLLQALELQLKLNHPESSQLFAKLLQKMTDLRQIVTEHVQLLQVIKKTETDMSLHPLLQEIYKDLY
Chain of Estrogen receptor beta (Homo sapiens) (Q92731 whole entry, looked up, the tested form may be a part): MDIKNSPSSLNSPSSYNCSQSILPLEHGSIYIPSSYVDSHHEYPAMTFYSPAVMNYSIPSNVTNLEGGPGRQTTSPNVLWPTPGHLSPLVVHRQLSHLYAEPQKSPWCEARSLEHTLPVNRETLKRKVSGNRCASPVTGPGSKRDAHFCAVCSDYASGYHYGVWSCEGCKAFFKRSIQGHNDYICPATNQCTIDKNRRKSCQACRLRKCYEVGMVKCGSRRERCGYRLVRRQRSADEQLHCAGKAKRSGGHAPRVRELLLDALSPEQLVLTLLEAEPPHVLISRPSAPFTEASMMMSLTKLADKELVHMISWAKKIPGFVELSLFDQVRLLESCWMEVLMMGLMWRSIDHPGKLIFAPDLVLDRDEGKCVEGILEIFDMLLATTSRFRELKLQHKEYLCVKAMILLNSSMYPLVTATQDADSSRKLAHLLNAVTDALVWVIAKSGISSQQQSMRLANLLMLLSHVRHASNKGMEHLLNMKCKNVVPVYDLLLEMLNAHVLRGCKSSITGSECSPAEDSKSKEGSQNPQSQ
Chain of Estrogen receptor (Homo sapiens) (P03372 whole entry, looked up): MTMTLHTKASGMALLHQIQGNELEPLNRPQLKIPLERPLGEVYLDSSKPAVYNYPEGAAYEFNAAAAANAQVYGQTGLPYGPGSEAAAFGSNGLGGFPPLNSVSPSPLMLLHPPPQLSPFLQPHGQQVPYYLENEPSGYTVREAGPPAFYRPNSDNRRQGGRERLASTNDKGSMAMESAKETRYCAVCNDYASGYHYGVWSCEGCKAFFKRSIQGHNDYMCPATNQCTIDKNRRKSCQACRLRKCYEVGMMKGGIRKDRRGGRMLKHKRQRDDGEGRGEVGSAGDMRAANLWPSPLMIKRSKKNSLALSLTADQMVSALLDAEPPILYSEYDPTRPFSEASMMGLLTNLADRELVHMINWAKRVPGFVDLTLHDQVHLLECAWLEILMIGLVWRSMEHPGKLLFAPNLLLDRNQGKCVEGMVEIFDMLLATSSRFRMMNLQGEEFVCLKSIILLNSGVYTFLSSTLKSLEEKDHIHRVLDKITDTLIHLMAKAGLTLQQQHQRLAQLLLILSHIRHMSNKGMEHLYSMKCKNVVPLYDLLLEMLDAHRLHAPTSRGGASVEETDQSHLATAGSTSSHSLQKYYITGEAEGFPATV

For `COc1ccc2c(c1)c(CC(=O)O)c(C)n2C(=O)c1ccc(Cl)cc1`, the compound was called inactive in [1], in test [2], in test [3], in [4], in test [5] and in test [6]. Also, the result in [7], in [8], in test [9], in test [10], in test [11] and in test [12] was inactive. Also, the result in test [13] and in [14] was inactive.

As a reminder, the AC50 is the concentration at which the activity in the assay is half-maximal. Consider `COc1cc(-c2nc(NC(=O)c3cc4cc(C)cc(C)c4n3CC(=O)O)sc2CCC2CCCCC2)c(OC)cc1Cl`, for which the call in [15], in test [3], in test [4], in test [5] and in test [14] was inactive. For the same compound, the AC50 is 66.2 µM (active) in test [2]; 10.1 µM (active) in test [16]; 10.3 µM (active) and 10 µM (active) in test [17]; 10.3 µM (active) and 9.86 µM (active) in [18]; 20.8 µM (active) in test [13].

For `CNC(=O)[C@H]1O[C@@H](n2cnc3c(NCc4cc(Cl)ccc4OCc4cc(C)no4)ncnc32)[C@H](O)[C@@H]1N`, the compound was called inactive in test [1], in test [15], in test [2], in [3], in test [17] and in [18]. In addition, the compound was classed as inactive in test [4], in test [5], in test [13] and in test [14].

Turning to `Cc1ccc(C)c(C)c1`, the compound was called inactive in [1], in test [15], in test [2], in test [3], in [17] and in [18]. In addition, the result in test [4], in test [5], in test [13] and in test [14] was inactive.

On to `O=C(O)CCCCC(=O)O`, for which the compound was called inactive in test [15], in test [2], in test [3], in test [16], in test [17] and in [18]. The result in test [4], in test [5], in test [13] and in [14] was inactive.

On to `Oc1ccc2ccccc2c1N=Nc1ccccc1`, for which the compound was classed as inactive in test [15], in test [2], in [3], in test [17], in test [4] and in [5]. The compound was called inactive in [7] and in test [13]. The AC50 in test [16] was 32.9 µM (active); in [19], 10.7 µM (active); in test [20], 10.1 µM (active); in [14] it was 1.16 µM (active).

For `Cc1cccc([N+](=O)[O-])c1C`, the call in [1], in test [15], in [2], in test [3], in test [17] and in test [18] was inactive. In addition, the result in test [4], in test [5], in test [13] and in test [14] was inactive.

In the case of `CCCCCCCCCCO`, the compound was called inactive in [15], in test [2], in test [3], in test [16], in test [17] and in test [4]. Also, the call in test [5], in test [13] and in test [14] was inactive.

Regarding `CCCCCCCCCCCC(=O)OC`, the call in test [15], in [2], in [3], in test [16], in test [17] and in [18] was inactive. For the same compound, the compound was classed as inactive in test [4], in test [5], in test [13] and in [14].

Turning to `Cc1ccccc1Cl`, the call in test [1], in [2], in test [3], in test [16], in [17] and in test [18] was inactive. Besides, the compound was classed as inactive in [4], in test [5], in test [13] and in [14].

For the compound `COCCOCCOC`, the call in test [1], in test [15], in test [2], in test [3], in [17] and in test [18] was inactive. The call in test [4], in test [5] and in test [14] was inactive. For the same compound, in test [13], the AC50 was 0.382 µM (active).

The record behind these values is PubChem BioAssay (EPA / NIEHS).
